Rows were chosen to be rich in hits. Some 14% of all compounds tested hit in one or more screens of this group.
USP28 inh: inhibitors of human USP28 deubiquitinase; purified USP28, Ub-rhodamine cleavage fluorescence, 30 min; Q96RU2; AID 1645857; inhibition, % at 25 µM; actives 3% (n = 47,000)
USP17 inh: blocks human USP17 ubiquitin-rhodamine cleavage; A8MUK1; purified USP17, Ub-rhodamine cleavage fluorescence, 3 h; inhibition, % at 50 µM; actives 6.5% (n = 47,000)
USP30 inh: blocks human USP30 ubiquitin-rhodamine cleavage. Q70CQ3. purified USP30, Ub-rhodamine cleavage fluorescence. inhibition, % at 25 µM. actives 5.3% (n = 47,000). AID 1645860
USP8 inh: human USP8 deubiquitinase inhibition; purified USP8, Ub-rhodamine cleavage fluorescence, 30 min; inhibition, % at 20 µM; P40818; actives 4.2% (n = 47,000); AID 1645853
A number is an active result; i = inactive. Rule as the data show it: active = inhibition above about 30%; inactive = the rest.

SMILES	USP28 inh	USP17 inh	USP30 inh	USP8 inh
COc1ccc(OC)c(NC(=O)c2nc(C3CCC3)oc2C)c1	i	i	31	i
CN(C)c1cccc(C(=O)N(C(=O)c2cccc(N(C)C)c2)c2ncccn2)c1	i	i	i	i
Cc1ccc(NC(=O)Cn2cnc3c(nnn3-c3ccc(Cl)cc3)c2=O)cc1	i	i	i	i
COc1ccccc1CNC(=O)C1CCCN(c2nc3ccsc3c(=O)s2)C1 (stereo not given)	i	56.8	i	i
Cc1cc(F)ccc1NC(=O)c1cnc(N2CCCCC2)nc1C	i	i	i	i
O=C(Nc1ccc(CN2CCOCC2)cc1)c1cccc([N+](=O)[O-])c1	i	i	i	i
O=S(=O)(c1ccc(-c2ccc(Cl)cc2Cl)cc1)C1CCNCC1	44	i	45	i
Cc1nc2scc(C)n2c(=O)c1NC(=O)c1ccc(Br)cc1	i	i	i	i
Cn1c(CCNC(=O)c2[nH]nc3c2CCc2ccccc2-3)nc2ccccc21	52.2	77.7	i	59.4

Assay outcomes (PubChem)
